# According to PubChem BioAssay (NCATS):
# Records with an inconclusive call do not appear. A number with no mark means an inactive call. Calls of active or inactive are those of the source. The call rests on the fitted dose curve; in most records, active means well fitted inhibition curve with a large enough effect; inconclusive means small, poorly fitted or top-dose-only effect; inactive means no such curve, though single readings can be large or run the other way.
# Assay: Primary fluorescence-based thiol-reactive (MSTI) qHTS assay for identification of artifact compounds. (AID 1845221); further: nearly all actives have a fitted effect of over 65% in size;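 on activity change, negative = thiol reactive: thiol-reactive compounds lower the probe fluorescence signal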
# Details: MSTI thiol-reactivity probe, 1 h; series mostly up to 53.8 µM; activity change, negative = thiol reactive: at the top concentration
# Description: PI: Alexander Tropsha Ph.D.
# UNC Eshelman School of Pharmacy
# University of North Carolina, Chapel Hill, North Carolina
# Hits from high-throughput screening (HTS) of chemical libraries are often false positives due to their interference with the assay detection technology. In response to this problem, we generated the largest publicly available library of chemical liabilities and developed a free webtool to predict HTS artifacts, both of which are described herein. More specifically, we generated, curated, and integrated HTS datasets for thiol reactivity, redox activity, and luciferase (firefly and nano) activity. Using these curated datasets, we developed and validated several Quantitative Structure-Interference Relationship (QSIR) models to predict nuisance behavior. […] These models were employed for virtual profiling of the National Center for Advancing Translational Science's (NCATS) in-house library, and 256 compounds for each assay were selected for the experimental validation of nuisance behavior. The BA for these external predictions ranged from 58 to 78% for compounds within the applicability domains of the models. […] The models developed in this study, along with aggregation models previously developed by our group (SCAM Detective) were implemented in "Liability Predictor," an online tool which may be used as part of chemical library design or for triaging HTS hits. Both the models and the curated datasets are publicly available at https://liability.mml.unc.edu/.
# SEQUENCE No. (e.g., 1, 2, 3, etc.); […] (e.g., Cells, Incubation, Reagent, etc.); VALUE; DESCRIPTION.
# 1; Reagent; 4 uL; […].
# 2; Compounds and control; 16 nL; Kalypsis pin tool (Wako USA) equipped with a 1536-well pin head.
# 4; Detection; Fluorescence, ViewLux microplate reader, 525 nm excitation, 598 nm emission.
# NOTES (numbers refer to Sequence numbers above)
# 1. Assays determining (E)-2-(4-mercaptostyryl)-1,3,3-trimethyl-3H-indol-1-ium (MSTI) reactivity were performed as previously described in the literature with modifications for the quick identification of compounds reacting with thiol. In brief, 4 uL of MSTI or positive control Acetyl-MSTI (final concentrations of 4 uM and 4 uM, respectively) in assay buffer (2% DMSO in 1X PBS pH 7.4) was dispensed into all wells of a 1536-well assay plate (solid-bottom black plate; Greiner Bio One, Monroe, NC).
# 2. A Wako Pin-tool (Wako Automation, Richmond, VA) was used to transfer 16 nL of compounds (consisting of 7-plates in qHTS format, final concentration range 18.3 nM to 114 uM) or control MLS001163887 (final concentration range 1.22 nM to 40 uM).
# 3. Plates were centrifuged (121xg, 15 seconds) and incubated for 1 hour at room temperature protected from light.
# 4. Samples were read for fluorescence (Ex/Em = 525(20)/598(25) nm) on a ViewLux CCD imager (PerkinElmer). Data were normalized to Acetyl-MSTI (0% activity) and MSTI (100% activity) and the resulting percent inhibition data were fitted to a 4-parameter Hill equation using NCATS in-house software.
# Potency means the concentration at half of the fitted maximal effect.
Compound,"activity change, negative = thiol reactive",Potency
CC(C)(N)C(=O)N[C@H](COCc1ccccc1)C(=O)N1CCC2(CC1)CN(S(C)(=O)=O)c1ccccc12,26.8%,–
Cc1csc(NC(=O)c2sc3nc4c(c(C(F)(F)F)c3c2N)CCC4)n1,-0.968%,–
Cc1n[nH]c(C)c1Cc1sc2c(c1C(=O)N1C[C@H](O)CO1)c(=O)n(C)c(=O)n2CC(C)C,12%,–
Clc1ccc(Nc2nnc(Cc3ccncc3)c3ccccc23)cc1,14.4%,–
Cn1cc(-c2ccc3nnc(C(F)(F)c4ccc5ncccc5c4)n3n2)cn1,218%,–
COc1nc(-c2ccc3c(c2)OCO3)n(-c2ccc(NC(=O)CSc3ccccc3)cc2)n1,581%,–
COc1cc(Oc2ccnc3cc(OC)c(OC)cc23)ccc1NC(=O)NC(C)c1nccs1 (stereo not given),58.5%,–
CCCS(=O)(=O)Nc1ccc(F)c(C(=O)c2c[nH]c3ncc(-c4ccc(Cl)cc4)cc23)c1F,38.4%,–
COc1cc2c(cc1OC)CN(CCc1ccc(NC(=O)c3cccc4c(=O)c5cccc(OC)c5[nH]c34)cc1)CC2,-22.5%,–
COc1cccc2cc(-c3nc(C4CCC(C(=O)O)CC4)n4ncnc(N)c34)[nH]c12 (stereo not given),–,26700 nM (active)
CCN(CC)CCCC(C)Nc1ccnc2cc(Cl)ccc12 (stereo not given),-0.305% [at 11.5 µM],–
Cc1cc(Nc2nc(N[C@@H](C)c3ncc(F)cn3)ncc2Cl)n[nH]1,-5.42%,–
CCC(C)n1ncn(-c2ccc(N3CCN(c4ccc(OC[C@H]5CO[C@](Cn6cncn6)(c6ccc(Cl)cc6Cl)O5)cc4)CC3)cc2)c1=O (stereo not given in full),-8.71% [at 25.6 µM],–
C[C@H](NC(=O)Cc1cc(F)cc(F)c1)C(=O)N[C@@H]1C(=O)N(C)c2ccccc2-c2ccccc21,152%,–
COc1cc(Nc2ncc3c(n2)-c2ccc(Cl)cc2C(c2c(F)cccc2OC)=NC3)ccc1C(=O)O,–,inactive
C[C@@H]1CN(Cc2ccc(F)cc2)[C@@H](C)CN1C(=O)c1cc2c(C(=O)C(=O)N(C)C)cn(C)c2cc1Cl,17.6%,–
CN(C)c1ccc(C2Nc3ccc4ccccc4c3C3=C2C(=O)CC(C)(C)C3)cc1Br (stereo not given),-14.9%,–
CCCc1nn(C)c2c(=O)[nH]c(-c3cc(S(=O)(=O)N4CCN(C)CC4)ccc3OCC)nc12,230%,–
CNCc1ccc(-c2[nH]c3cc(F)cc4c3c2CCNC4=O)cc1,-18.3%,–
CC(C)(Sc1ccc(CCN(CCCCC2CCCCC2)C(=O)NC2CCCCC2)cc1)C(=O)O,56.7%,–

Compound,"activity change, negative = thiol reactive",Potency
CCOc1ccn(-c2ccc(F)cc2)c(=O)c1C(=O)Nc1ccc(Oc2ccnc(N)c2Cl)c(F)c1,307%,–
COc1cc2nccc(Oc3ccc(NC(=O)NC4CC4)c(Cl)c3)c2cc1C(N)=O,47.8%,–
N#CC[C@H](C1CCCC1)n1cc(-c2ncnc3[nH]ccc23)cn1,42.9%,–
CCOc1cc(C(=O)Nc2ccc(Cl)c(-c3nc4ccccc4[nH]3)c2)cc(OCC)c1OCC,159%,–
O=C(Nc1ccc(F)c(C(F)(F)F)c1)Nc1nnc(-c2ccncc2)s1,47.4%,–
CC[C@@H](C)[C@H](NC(=O)[C@H](CC1CCCCC1)NC(=O)c1ccno1)C(=O)N1CCC2(CCc3ccccc32)CC1,-7.13%,–
C#Cc1cccc(Nc2ncnc3cc(OCCOC)c(OCCOC)cc23)c1,99.6%,–
CN(C)c1ccc(Nc2nc(N)n(C(=O)c3c(F)cccc3F)n2)cc1,–,1340 nM (active)
CC[C@H](Nc1ncnc2nc[nH]c12)c1nc2cccc(F)c2c(=O)n1-c1ccccc1,52.7% [at 11.5 µM],–
COc1ccc(CCN2CCN(CCCc3ccccc3)CC2)cc1OC,19.5%,–
O=C(c1cc(Cc2n[nH]c(=O)c3ccccc23)ccc1F)N1CCN(C(=O)C2CC2)CC1,65.2%,–
CN(C(=O)c1ccc(F)cc1C(F)(F)F)C1CCN(c2nnc(-c3ccnn3C)c3ccccc23)CC1,-20.8%,–
CS(=O)(=O)c1ccc(C(=O)Nc2ccc(Cl)c(-c3ccccn3)c2)c(Cl)c1,231%,–
O=C(O)CCc1ccc(NCc2cccc(Oc3ccccc3)c2)cc1,–,1680 nM (active)
O=C1CCCC2=C1C(c1[nH]ncc1Cl)N=C(Nc1nc3ccccc3o1)N2 (stereo not given),11.9%,–
Cc1ccnc(NS(=O)(=O)c2ccc(NC(=O)Nc3ccc(S(=O)(=O)Nc4nccc(C)n4)cc3)cc2)n1,21.4%,–
COc1c(Cl)cc2c([nH]c3cnccc32)c1NC(=O)c1cccnc1C,102%,–
CS(=O)(=O)c1cccc(CNc2nc(Nc3ccc4c(c3)CCC(=O)N4)ncc2C(F)(F)F)c1,-15.5%,–
CN(C)C(=O)c1ccc(S(=O)(=O)c2ccc(NC(=O)[C@@](C)(O)C(F)(F)F)c(Cl)c2)cc1,141%,–
CCc1cncnc1N1CCN(Cc2nc3ccc(C(F)(F)F)cc3[nH]2)CC1,134%,–
